Measurements from PubChem BioAssay AID624330 (Southern Research Specialized Biocontainment Screening …, 2012).
The campaign covered roughly 340,000 compounds. About 2,100 (0.62%) were called active.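 Rule for the calls: active = first-screen hits whose inhibition reached a set limit at any dose in the follow-up dose series; inconclusive = inhibition above the set first-screen limit but never retested; inactive = the rest.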 The list is a sample of the results. Potency and affinity values are given separately.

Molecular target: Rac GTPase-activating protein 1 (Homo sapiens) (UniProt Q9H0H5)
Experiment: blockers of MgcRacGAP-driven Rac1 GTP hydrolysis – biochemical, ADP Hunter fluorescence, primary and confirmatory, confirmation (AID 624330);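 note: fluorescence reports GDP produced by GAP-driven GTP hydrolysis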
Settings: MgcRacGAP-stimulated Rac1 GTP hydrolysis, at 30 µM, stronger effect = higher value, GST-tagged Rac1 F28L mutant substrate

Chain of Rac GTPase-activating protein 1 (Homo sapiens) (Q9H0H5 whole entry, looked up): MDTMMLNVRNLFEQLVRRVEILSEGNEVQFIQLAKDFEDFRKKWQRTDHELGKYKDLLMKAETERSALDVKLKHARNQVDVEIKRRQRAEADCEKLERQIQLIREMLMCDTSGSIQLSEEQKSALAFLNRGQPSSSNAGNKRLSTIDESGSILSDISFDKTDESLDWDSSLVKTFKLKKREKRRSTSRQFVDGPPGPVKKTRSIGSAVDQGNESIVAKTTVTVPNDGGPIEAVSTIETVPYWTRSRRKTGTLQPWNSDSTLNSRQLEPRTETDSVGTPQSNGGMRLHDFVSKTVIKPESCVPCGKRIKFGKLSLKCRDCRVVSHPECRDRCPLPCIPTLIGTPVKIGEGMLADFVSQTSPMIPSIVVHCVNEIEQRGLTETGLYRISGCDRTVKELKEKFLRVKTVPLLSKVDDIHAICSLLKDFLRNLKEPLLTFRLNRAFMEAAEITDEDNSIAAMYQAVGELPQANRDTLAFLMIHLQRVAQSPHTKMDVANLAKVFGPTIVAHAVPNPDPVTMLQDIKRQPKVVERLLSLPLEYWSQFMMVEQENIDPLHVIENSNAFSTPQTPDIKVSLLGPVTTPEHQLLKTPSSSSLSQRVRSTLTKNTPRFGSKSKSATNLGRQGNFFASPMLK

inhibition, inactive:
COc1ccc(C(=O)C2CCCN(C(=O)CCC3=NNC(=O)CC3)C2)c(C)c1 (stereo not drawn) -12.3%, COc1ccc(N2CCN(C(=O)C3=NNC(=O)CC3)CC2)cc1 4.93%, O=C1CCC(C(=O)N2CCCC(Nc3ccc(F)cc3)C2)=NN1 (stereo not drawn) 13.7%, Cc1ccc(NC2CCCN(C(=O)CCC3=NNC(=O)CC3)C2)cc1C (stereo not drawn) 11.1%, O=C(O)c1ccc(S(=O)(=O)N(Cc2ccc(F)cc2)C2CCCCC2)cc1 7.41%, O=C(Nc1ccc(N2CCOCC2)nc1)c1ccc(F)cc1 3.12%, COc1ccc2cc(/C=N/NC(=O)c3c(Cl)cnn3C)c(Cl)nc2c1 3.85%, Clc1ccc(/C=N/Nc2ncnc3nc[nH]c23)cc1 19.8%, Cc1ccc(/C=N/Nc2ncnc3nc[nH]c23)cc1 11.9%, Nc1c(Cl)ncnc1N/N=C/c1cccnc1 -0.02%, Nc1c(Cl)ncnc1N/N=C/c1cccc(O)c1 -2.65%, Cc1ccc(CCNc2ncnc(Cl)c2N)cc1 6.24%, COc1cccc(/C=N/Nc2ncnc(Cl)c2N)c1O 7.43%, Nc1c(Cl)ncnc1NCCO 12.3%, COc1ccc(/C=N/Nc2ncnc(Cl)c2N)cc1OC 9.22%, CC1CCc2cc(F)ccc2N1C(=O)CN1C(=O)c2ccccc2C1=O (stereo not drawn) 7.46%, FC(F)(F)c1ccncc1-c1nnc(C2CCCCC2)o1 12.4%, CCCC(c1nnnn1Cc1ccc(OC)cc1)N1CCC(C(N)=O)CC1 (stereo not drawn) 3.71%, CC12CC(NC(=O)N1c1cccc(C(=O)N3CCN(c4ccccc4F)CC3)c1)c1ccccc1O2 (stereo not drawn) 4.9%, COC(=O)c1ccc(/C=N/NC(=O)C2CC(=O)N(c3ccc(OC)cc3)C2)cc1 (stereo not drawn) -2.9%, CN(CC(=O)Nc1ccccc1C(F)(F)F)C(=O)CN1C(=O)C2CCCCC2C1=O (stereo not drawn) 8.57%, COc1cccc2sc3cc(NCc4ccc5c(c4)OCO5)ccc3c(=O)c12 3.16%, CCN(CC)C(=O)C1=C(C)N(Cc2ccc(F)cc2)C(=O)C(CC(=O)NCc2ccco2)C1 (stereo not drawn) 13.8%, CCn1cnc2cc(NCc3ccc(Cl)cc3)ccc21 20%, CCn1cnc2cc(NCc3ccc(C)cc3)ccc21 25.6%, COc1cc(NC(=S)N2CCCCC2C)cc(OC)c1OC (stereo not drawn) 12.9%, CC(C)(C#CC(O)(c1ccccc1)c1ccccc1)N1CCCC1 11.3%, C[C@H]1CN(S(=O)C(C)(C)C)[C@@H](CCO)/C1=C\CCO (stereo partly drawn) 5.48%, C=CCNC(=O)CC(=O)N/N=C/c1ccccc1F -1.62%, Cc1cccc(N2CC(C(=O)Nc3cccc(S(=O)(=O)N4CCCCC4)c3)CC2=O)c1C (stereo not drawn) 5.62%, CCOc1ccccc1OCCCOc1ccc(C)cc1Cl 12%, Cn1c(=O)c2nc(SCc3ccccc3)n(C)c2n(C)c1=O 6.08%, CCn1c(=O)n(C)c2c(=O)n(C)c(=O)n(C)c21 -0.22%, CCOC(=O)c1nc2c(=O)n(C)c(=O)n(C)c2n(C)c1=O 0.79%, CCCCn1c(C)nc2c(=O)n(C)c(=O)[nH]c21 4.63%, CNc1nc2c(c(=O)n(C)c(=O)n2C)n1Cc1ccccc1 -6.26%, CCCCn1c(Cl)nc2c1c(=O)n(C)c(=O)n2C 9.62%, CCCn1nc(C(=O)NNC(=O)CCCOc2ccc(OC)cc2)c2ccccc2c1=O 1.29%, Cc1nc(N2CCCCC2)c2sc(=S)n(C)c2n1 5.47%, CCOc1ccc(C(=O)NCCc2ccc3c(c2)OCCO3)cc1 6.99%, O=C(Nc1cc(C(F)(F)F)ccc1N1CCOCC1)c1ccc(F)cc1 9.9%, CS(=O)(=O)c1nc(S(=O)(=O)c2ccc(Cl)cc2)c(N2CCCCC2)s1 5.12%, COCCCNC(=O)C1CCC(CNS(=O)(=O)c2ccc(Cl)cc2)CC1 (stereo not drawn) -9.18%, O=C(COc1ccc2c3c(c(=O)oc2c1)CCC3)NCCCN1CCCC1=O 9.27%, CC(C)=CCC/C(C)=C/CNC(=O)CC1C[C@H](C(=O)N2CCOCC2)[C@@]2(C)c3[nH]c4ccccc4c3CCN2C1=O (stereo partly drawn) 7.27%, COc1ccc(-c2ccccc2[C@H]2[C@@H]3C=CC[C@@H](C)[C@@H]3C(=O)N2Cc2ccccc2)cc1 5.83%, C/C(=N\Nc1nc(-c2cc(C)ccc2C)cs1)c1cc2ccccc2oc1=O 6.23%, O=C(c1ccccc1N1CCOCC1)N1CCCC(Nc2ccc(F)cc2)C1 (stereo not drawn) 9.71%, Cc1cc(C)c(C(=O)N2CCCC(Nc3ccc(C)c(C)c3)C2)o1 (stereo not drawn) -18%, O=C(c1cc(Cl)ccc1F)N1CCCC(Nc2ccc3c(c2)OCCO3)C1 (stereo not drawn) 30.3%, Cc1ccc(NC2CCCN(C(=O)c3ccccc3N3CCOCC3)C2)cc1C (stereo not drawn) 0.36%, COC(=O)c1cccc(C(=O)N2CCCC(Nc3ccc4c(c3)OCCO4)C2)c1 (stereo not drawn) 29.2%, CSCc1ccc(C(=O)N2CCCC(Nc3ccc(F)cc3)C2)o1 (stereo not drawn) 7.33%, COc1ccc(C(=O)C2CCCN(C(=O)c3ccc(CSC)o3)C2)cc1F (stereo not drawn) 5.42%, Cc1cc(C)c(C(=O)N2CCCC(Nc3ccc(F)cc3)C2)o1 (stereo not drawn) 1.75%, O=S(=O)(c1ccccc1)c1nc(-c2ccccc2)oc1N1CCOCC1 6.03%, Cc1nnc(SCc2ccccc2)n1N -3.52%, O=C(O)c1ccc(/C=N/O)cc1 1.83%, CC(C)(C)NC(=O)C(c1ccccc1)N(C(=O)CNC(=O)c1cccs1)c1cccnc1 (stereo not drawn) 4.59%, COc1ccc(C=O)cc1Cn1c(=O)n(CCC(=O)NCc2ccco2)c(=O)c2sccc21 8.39%, Cc1cccc(C(=O)Nc2cccc(C(=O)N/N=C/c3cccc(C)n3)c2)c1 13.9%, CSc1cc(SC)ncn1 1.8%, CC(C)(CN1CCOCC1)NS(=O)(=O)c1ccccc1 1.36%, CCN(CC(=O)Nc1cccc(F)c1)Cc1nc2ccccc2c(=O)[nH]1 -2.26%, CN(C)C(/C=C/Nc1ccc(C#N)cc1)=C(C#N)C#N 4.16%, Cc1ccc(C2=CSC3=NCCN23)cc1 11.6%, CC1=CC(C)(C)N(C(=O)CNC2CCCCC2)c2cc(C)ccc21 30.1%, CC1=CC(C)(C)N(C(=O)CCl)c2cc(C)ccc21 2.46%, CCOc1ccccc1C(C(=O)NC1CCCC1)N(C(=O)c1csnn1)C1CC1 (stereo not drawn) 6.21%, CC(c1nnc(SCC(=O)NC(=O)NCc2ccco2)n1-c1ccc(Cl)cc1)N(C)C (stereo not drawn) 4.03%, CC/C(=C\c1ccc(Cl)cc1)c1ccncc1 5.22%, CCC(=Cc1ccccc1O)c1ccncc1 2.41%, CCOC(=O)C(NC(C)=O)C(=O)Nc1ccc(C(C)(C)C)cc1 (stereo not drawn) 15.1%, C[C@H](CO)N1C[C@H](C)[C@@H](CN(C)S(=O)(=O)c2ccc(F)cc2)Oc2ccc(NC(=O)NC3CCCCC3)cc2C1=O 6.3%, CC(C)(Oc1ccc(Cl)cc1)C(=O)N(Cc1ccccc1)c1ccccn1 1.14%, Cc1ccc2sc(NNC(=O)c3cc(=O)c4ccccc4o3)nc2c1C 24.2%, Cc1cc(C)c2nc(NNC(=O)c3cc(=O)c4ccccc4o3)sc2c1 10.6%, Cc1ccc(C)c(OCCCN2CCCC2)c1 19.9%, Cc1ccc(OCCCCN2CCCCC2)c(Br)c1 6.79%, Cc1ccc(C)c(OCCCN2CCNCC2)c1 7.95%, Cc1ccc(C(C)C)c(OCCCCCN2CCOCC2)c1 7.81%, Cc1ccc(C)c(OCCCCN2CCNCC2)c1C 4.36%, Cc1cc(C)c(OCCCCN2CCNCC2)c(C)c1 8.89%, Clc1ccc(OCCCN2CCCC2)cc1Cl -13.7%, Cc1cc(OCCCN2CCCC2)ccc1Cl 7.71%, Cc1cc(C)n2c(SCC(=O)Nc3ccccc3C#N)nnc2n1 2.29%, COc1ccc(CCN2CCCn3c2nc2c3c(=O)[nH]c(=O)n2C)cc1OC 6.67%, CCC1(NC(C)=O)CC2CC1CC2NC(C)=O (stereo not drawn) 1.95%, CCCC(C)NC(=O)COC(=O)c1ccccc1SCC(=O)NC(C)CCC (stereo not drawn) 2.85%, Cc1ccc(P(=O)(O)c2ccc(C)cc2)cc1 8.6%, Cc1ccc(OCCCCN2CCCCC2)c(C)c1 2.28%, Cc1ccccc1OCCCN1CCCC1 26.5%, Cc1ccccc1OCCOCCN1CCCCCC1 -5.57%, Cc1ccc(OCCN2CCCCCC2)c(C)c1 10.9%, CC1CCCN(C(=O)C2CCN(Cc3ccc4c(c3)OCO4)CC2)C1 (stereo not drawn) 5.33%, COc1ccc(C(=O)Nc2c(C(C)(C)C)nn(C)c2C(C)(C)C)cc1 10.2%, CCOC(=O)C1CCN(S(=O)(=O)c2ccc(Cl)cc2)CC1 4.24%, CCOC(=O)c1sc2nc(CSc3ccccc3)nc(N3CCC(C(N)=O)CC3)c2c1C -5.99%, Cc1sc2nc(CSc3ccccc3)nc(N3CCN(C)CC3)c2c1C 7.15%, CC/C(=N\O)c1ccc(OC)c(OC)c1 8.04%, C=CCOc1ccc(/C(CC)=N/O)cc1OC 3.46%, COc1cc(C(=O)C(=O)c2ccc(O)c(OC)c2)ccc1O 13.4%, COc1cc(C(=O)OCCN2CCCCC2)ccc1O 21.2%
